This is a sample that favours compounds with a hit; in the whole collection about 7.3% have one here.
SMN2 splice up = qHTS Assay for Enhancers of SMN2 Splice Variant Expression; Potency, µM (series often up to 46.1 µM), for inactives: top-dose activity change, positive = activation, hits mostly activators; 210,000 tested, 2.8% active; HEK293 SMN2-luciferase splicing reporter, luminescence, 30-36 h; AID 1458, 2008; further: % of control where 0% means no effect; nearly all actives have a fitted effect of over 55% in size
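qHTS luciferase splicing reporter: luminescence rises when SMN2 exon 7 is included in transfected HEK293 cells. Compound exposure lasted 30-36 h at 37C, with 4.5 mM final sodium butyrate as control, followed by a ONE-Glo read.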
ELG1 genotoxic = qHTS screen for small molecules that induce genotoxicity in human embryonic kidney (HEK293T) cells expressing luciferase-tagged ELG1 | HEK293T ELG1-luciferase reporter, luminescence, 16 h | Potency, µM (titrated, usually from 46 µM), without a hit: at the highest dose activity change, positive = activation, most hits filed as activators | 330,000 tested, 1.3% active; further: % of control where 0% means no effect; nearly all actives have a fitted effect of over 60% in size
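HEK293T cells expressing luciferase-tagged ELG1 were treated with compound or DMSO for 16 hr at 37°C. Luciferase activity was then read after 30 min with ONE-Glo at room temperature; rising signal flags genetic stress.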
NPC1 promoter act = qHTS Assay for NPC1 Promoter Activators; 320,000 tested, 2.4% active; Huh7 NPC1 promoter luciferase reporter, 24 h; AID 485313, 2010; Potency, µM (titrated, usually from 9.22 µM), for inactives: at the top dose activation, actives largely listed as activators; further: % of control where 0% means no effect; nearly all actives have a fitted effect of over 60% in size
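Stably transfected Huh7 (NPC1 promoter→luciferase), 1500 cells/well in Opti-MEM + 10% FBS, 2 h settle, then compound 24 h at 37 °C. Luminescence after 10 min with Amplite reagent.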
Luc counter = Counterscreen for Luciferase (Kinase-Glo TM) Inhibition; Luciferin 4-monooxygenase (Photuris pensylvanica), Q27757; Potency, µM (top dose mostly 38.3 µM), inactives show at the top dose activity change, negative = inhibition, hits mostly inhibitors; AID 1379, 2008; Kinase-Glo luciferase, ATP luminescence, 8 min; 200,000 tested, 0.28% active; further: on the % scale 0 is the no-effect control and ±100 the full control effect; nearly all actives have a fitted effect of over 60% in size
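Kinase-Glo luciferase light output from ATP and luciferin was measured with 10 uM ATP, within the enzyme's linear range. Buffer: 50 mM imidazole pH 7.2, 50 mM KCl, 7 mM MgCl2, 0.01% Tween 20, 0.05% BSA; luminescence read after 8 min at ambient temperature.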
FLuc counter = qHTS profiling assay for firefly luciferase inhibitor/activator using purifed enzyme and Km concentrations of substrates (counterscreen for miR-21 project); Luciferin 4-monooxygenase (Photinus pyralis), P08659; purified FLuc, Km substrates, luminescence inhibition; Potency, µM (titrated, usually from 57.5 µM), inactives show top-dose activity change, negative = inhibition, actives largely listed as inhibitors; 360,000 tested, 6.9% active; AID 588342, 2011;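 further: plate controls were vehicle for no effect and reference inhibitor for full effect; nearly all actives have a fitted effect of over 55% in size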
Target sequence (P08659 whole entry, looked up): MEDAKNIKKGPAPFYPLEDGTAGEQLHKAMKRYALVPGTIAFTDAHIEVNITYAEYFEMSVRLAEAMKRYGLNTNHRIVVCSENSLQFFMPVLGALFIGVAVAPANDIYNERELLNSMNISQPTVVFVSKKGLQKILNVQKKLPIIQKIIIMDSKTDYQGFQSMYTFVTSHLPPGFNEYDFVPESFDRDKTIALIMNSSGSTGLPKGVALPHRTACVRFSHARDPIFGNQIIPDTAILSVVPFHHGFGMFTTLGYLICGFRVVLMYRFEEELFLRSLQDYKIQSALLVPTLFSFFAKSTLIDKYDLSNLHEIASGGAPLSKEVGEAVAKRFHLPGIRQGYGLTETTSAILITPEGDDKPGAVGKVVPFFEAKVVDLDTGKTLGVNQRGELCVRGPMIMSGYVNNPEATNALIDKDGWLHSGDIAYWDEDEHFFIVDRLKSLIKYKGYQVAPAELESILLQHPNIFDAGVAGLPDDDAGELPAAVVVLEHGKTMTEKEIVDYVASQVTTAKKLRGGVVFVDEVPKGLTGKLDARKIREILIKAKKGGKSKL
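Purified P. pyralis luciferase, 10 nM final, with Km-level 10 uM D-luciferin and 10 uM ATP in 50 mM Tris acetate pH 7.5, 10 mM Mg acetate, 0.01% Tween-20, 0.05% BSA; 6-point qHTS titration about 60 µM downward; luminescence read.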
Rab9 promoter act = qHTS Assay for Rab9 Promoter Activators. 320,000 tested, 2.8% active. Huh7 Rab9 promoter-luciferase reporter, luminescence, 24 h. AID 485297, 2010. Potency, µM (doses to about 9.22 µM), for inactives: at the highest dose activation, negative = inhibition, most hits filed as activators; further: % of control where 0% means no effect; nearly all actives have a fitted effect of over 60% in size
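Luciferase signal after 10 min detection reagent at ambient indicates Rab9 promoter upregulation; stably transfected Huh7 cells were treated 24 h with compound in DMSO at 37 °C, 5% CO2.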
An asterisk follows results filed as active; ? = inconclusive; nt = no result shown; [ ] = another dose, or the depositor's remark. The call rests on the fitted dose curve; in most records, active means well fitted curve in the direction sought with a large enough effect; inconclusive means small, poorly fitted or top-dose-only effect, or another doubt; inactive means no such curve, though single readings can be large; an effect the other way counts as inactive or inconclusive. Potency means the concentration at half of the fitted maximal effect.

SMILES	SMN2 splice up	ELG1 genotoxic	NPC1 promoter act	Luc counter	FLuc counter	Rab9 promoter act
Cc1cc2n(n1)C(c1ccc3c(c1)OCO3)Nc1c(C)cccc1-2 (centres undefined)	3.98µM*	-3.6%	-1.3%	0.2%	-6.9%	-2.2%
Cc1nnc2c3ccccc3c(-c3cccs3)nn12	11.2µM*	12.6µM*	-21.9%	0.8%	-0.1%	0.3%
CCOC(=O)C1(Cc2cccc(OC)c2)CCCN(Cc2cc(OC)c(O)c(OC)c2)C1 (centres undefined)	nt	-3.9%	3.8%	nt	-2.5%	7.0%
O=C(NCCSc1ccccc1)c1ccc(CN2CCOCC2)cc1	nt	?	2µM*	nt	12µM*	2µM*
Cc1cc(N/N=C/c2ccc(F)cc2)nc(NCc2ccccc2)n1	nt	1.3%	14.6%	nt	10.7µM*	0.9%
COc1ccc(C(=O)/C=C/Nc2c(C)n(C)n(-c3ccccc3)c2=O)c(OC)c1	8.1%	1.4%	-1.6%	6.1%	-0.7%	-3.1%
CNC(=O)c1[nH]nc2c1CCc1cc(OC)ccc1-2	nt	?	?	nt	16.9µM*	5.01µM*
COc1ccc2c(c1)c1c(c(=O)n(Cc3ccccc3)c(=O)n1Cc1ccccc1)n2C	nt	nt	nt	nt	-1.8%	nt
COc1ccc(/C=C2/SC(=S)N(CCCC(=O)Nc3ccccc3C(=O)O)C2=O)cc1	nt	-14.2%	-19.5%	nt	26.9µM*	-8.4%
O=C(Nc1ccc2nc3ccccc3nc2c1)c1ccccc1	3.98µM*	?	1.41µM*	0.1%	1.69µM*	0.562µM*
O=C(CSc1ccc(F)cc1)Nc1ccc(Br)cc1	?	?	?	-1.8%	13.5µM*	2.82µM*
Nc1ccc(N)c([N+](=O)[O-])c1	9.8%	nt	nt	nt	nt	nt
c1ccc2sc(N3CCN(Cc4ccc5c(c4)OCO5)CC3)nc2c1	-2.8%	nt	nt	1.3%	nt	nt
CSc1ccc(/C=N/N2CCN(C)CC2)cc1	17.8µM*	16.8%	?	-6.9%	21.3µM*	3.16µM*
COc1ccc(-n2nc3cc(N)c(Br)cc3n2)cc1	nt	18.3µM*	?	nt	4.78µM*	?
O=C(c1cc(C(F)(F)F)cc(C(F)(F)F)c1)N1CCC2(CC1)CN(c1ccccn1)C2	-70.7%	nt	nt	-0.1%	nt	nt
C/C(=N\NC(=O)c1ccc(CN2CCOCC2)cc1)c1ccc(NC(=O)c2ccccc2)cc1	11.2µM*	?	?	-3.6%	?	?
Cc1nn(-c2ccccc2)c(C)c1/C=N/NC(=O)c1ccccc1NS(=O)(=O)c1cccs1	15.1%	2.1%	-0.5%	1.5%	10.7µM*	1.7%
Cc1nc(NC(=S)NC(=O)c2cccs2)ccc1Br	?	?	6.5%	0.7%	4.78µM*	29.9%
CC(C)COc1cccc(C(=O)Nc2ccc(-c3nc4ncccc4o3)cc2)c1	0.4%	nt	nt	nt	-0.8%	nt
CN(C)CCCCN1CCc2c(n(C)c3ccccc23)C1=O	-2.5%[9.22 µM]	nt	nt	-3.1%[7.66 µM]	nt	nt
Cc1ccc(SCc2nc(-c3ccncc3)no2)cc1	-14.1%	-0.1%	0.0%	0.4%	4.2%[2.3 µM]	2.6%
C=C(C)CSc1nc2sc3c(c2c(=O)n1-c1ccccc1)CCC(C)C3 (centres undefined)	-3.5%	nt	nt	nt	2.4%	nt
Cc1cccc(CNC(=O)CCCN2C(=O)COc3ccc(C)cc32)c1	-5.0%	nt	nt	nt	-11.1%	nt
COc1cccc(OC)c1C(=O)Nc1nc2ccc(S(C)(=O)=O)cc2s1	-1.4%	2.8%	-3.6%	-3.2%	0.7%	2.7%
CCOC(=O)Cn1c(=O)c2c(nc3n2CCN3c2ccc(CC)cc2)n(C)c1=O	nt	nt	nt	nt	13.5µM*	nt
COc1cccc(C2=CC(c3cccc(OC)c3OC)n3nnnc3N2)c1 (centres undefined)	?	?	-10.8%	0.6%	23.9µM*	12.3%
